The compounds below were run against Shiga toxin 2 (Escherichia coli O157:H7) (UniProt P09385+P09386) (assay: E. coli 0.157:H7 Shiga Toxin SOP - stx2 screening assay). Conditions: 30 µM.
Assay type: functional
Parameters: scale not given: direction of the effect not stated beside the values
`COc1ccc(C2CC(=O)Nc3c2cnn3C2CCCC2)cc1` (stereo not given) gave a Percent Effect of 10.9%.
`O=C(CCC1CCCC1)NCCn1nc(C2CCNC2)c2cccnc21` (stereo not given) gave a Percent Effect of -19.4%.
With `c1ccc(Cn2cc3c(n2)C(COCC2CC2)OCC3)nc1` (stereo not given) the Percent Effect was -12.1%.
`Cc1nccn1C1CCCN(C(=O)c2cc3ccccc3[nH]2)C1` (stereo not given) was tested, and the Percent Effect was 0.146%.
`CC(C)Nc1nc(N2CCOCC2)nc2c1CN(CC(=O)N(C)C)CC2` showed a Percent Effect of -23.6%.
Compound `COc1ccc(NC(=O)N2CCCC2c2ccco2)cc1OC` (stereo not given) has a Percent Effect of -11.9%.
With `Cn1cccc1CNC(=O)CCCc1nnc2ccccn12` the Percent Effect was -34.1%.
`c1cncc(-c2ccc3c(c2)C2(CC3)CCN(c3nncs3)CC2)c1` gave a Percent Effect of -7.47%.
Work on `CCn1cc2c(n1)CN(Cc1ccoc1)CC2COCC1CC1` (stereo not given) yielded a Percent Effect of 13.8%.
`Cc1nc(N2CCOCC2)nc2c1CN(C(=O)Cc1ccccn1)CC2` gave a Percent Effect of -57.2%.
In the case of `O=C1COC2(COCCN(Cc3ccsc3)C2)CN1c1ccc(F)cc1` (stereo not given), the Percent Effect is reported as -4.46%.
`N#Cc1cccc(NC(=O)N[C@H](CO)c2ccccc2)c1` gave a Percent Effect of -24.6%.
For `Cc1ccc(NC(=O)N2CCC(NC(=O)c3ccc(C)o3)CC2)cc1`, the Percent Effect was 25.3%.
With `O=C(NCCOc1ccc2c(c1)OCO2)N1CCC1` the Percent Effect was -21.5%.
`Cc1cc(C)c(CNC(=O)N2CCCC2c2ccccc2)c(=O)[nH]1` (stereo not given) was tested, and the Percent Effect was -21.1%.
Work on `Cc1cnn(CC2CCCN2C(=O)c2ccc3cc[nH]c3c2)c1` (stereo not given) yielded a Percent Effect of 1.09%.
`CCOCC1CN(C(=O)C2=CCCC2)Cc2cnn(CC)c21` (stereo not given) was tested, and the Percent Effect was 3.46%.
`COc1cccn(CC(=O)N(C)Cc2ccoc2)c1=O` was tested, and the Percent Effect was 5.29%.
Compound `O[C@H]1CCN(Cc2ccoc2)[C@H]1Cc1cccnc1` has a Percent Effect of -6%.
`O=C(c1ccco1)N1CCOCC2(C1)CN(c1ccccc1)C(=O)CO2` (stereo not given) showed a Percent Effect of 2.61%.
`Cc1nc(COC[C@@H]2CC[C@H]3[C@H](CCN3S(C)(=O)=O)O2)cs1` was tested, and the Percent Effect was 1.49%.
For `Cc1cccc(CN(C)Cc2nc3c(cnn3C)c(=O)[nH]2)c1`, the Percent Effect was 35.9%.
In the case of `Cn1ccc(CN2CCC(CO)CC2)cc1=O`, the Percent Effect is reported as -5.61%.
`CN(CCc1ccccc1)Cc1cc(C(=O)N2CCCC2(C)C)no1` showed a Percent Effect of -34.7%.
Compound `Cc1noc(C)c1CCC(=O)NC(C)c1nnc2n1CCC2` (stereo not given) has a Percent Effect of -3.03%.
Work on `CN(Cc1cncnc1)Cc1cn2c(n1)CN(C1CCOC1)CC2` (stereo not given) yielded a Percent Effect of -15.6%.
In the case of `Cc1cnn(CC2CN(Cc3nnc(-c4occc4C)o3)CCO2)c1` (stereo not given), the Percent Effect is reported as 12.3%.
`CCc1nc(N)sc1C(=O)N1CCCC(CCc2ccccc2C)C1` (stereo not given) showed a Percent Effect of -7.07%.
Work on `Cc1ncnc2c1CCN(Cc1cccs1)CC2` yielded a Percent Effect of -21.2%.
`Cc1cnn(CCC(=O)N2CCCN(c3cccnn3)CC2)c1` gave a Percent Effect of -11.6%.
`CCCN1CCC(NC(=O)c2ccc(F)cc2I)CC1` showed a Percent Effect of 2.29%.
For `CC(C)NC(=O)c1nnn(-c2cccc(C(F)(F)F)c2)c1C1CC1`, the Percent Effect was 8.87%.
In the case of `Cn1cc(C(=O)N2CCCC(Cc3nccs3)C2)cn1` (stereo not given), the Percent Effect is reported as 14.9%.
`CC(=O)NCc1ccc(C(=O)N2CCCC2c2cnn(C)c2)o1` (stereo not given) gave a Percent Effect of 21.1%.
`Cc1nc(C)n(C2CCCN(C(=O)c3ccc(NC4CC4)nc3)C2)n1` (stereo not given) gave a Percent Effect of -7.5%.
For `C[C@H](O)CNC(=O)c1cnc(-c2ccccc2)nc1O`, the Percent Effect was -10.8%.
In the case of `Cc1ccc(C(=O)N2CCC3(CC2)NC(=O)CC3c2ccccc2)cn1` (stereo not given), the Percent Effect is reported as -13.9%.
`CC(C)c1noc(C(C)N2CCN(CCO)CC2)n1` (stereo not given) showed a Percent Effect of 16.1%.
Compound `O=C(Cc1ccc2c(c1)CCCC2)NCCc1ccccn1` has a Percent Effect of 29.1%.
With `O=S(=O)(NCC1(O)CCOc2ccccc21)c1cccs1` (stereo not given) the Percent Effect was -8.71%.

From ChEMBL document CHEMBL3988442, “University of Dundee, Small-Polar-MMV Screening Library” (2021)
